This passage reports outcome results from PubChem BioAssay (NCATS).

Inconclusive results are not listed. Calls of active or inactive are those of the source. The call rests on the fitted dose curve; in most records, active means well fitted curve in the direction sought with a large enough effect; inconclusive means small, poorly fitted or top-dose-only effect, or effect the other way, or another doubt; inactive means no such curve, though single readings can be large or run the other way. Starred links: 1 amine or outer side, 2 acyl side, 3 side chain; linkers in the order of their positions; H or OH if unused. Positions of bridges follow the written chain, without caps; N, C: chain ends. Non-standard residues stand in square brackets, D forms with d. Residues, ends and D or L forms follow the SMILES beside them. ξ: configuration not given here. *: point of attachment. X3 = C[C@@H](Oc1ccc([C@H](N[*:1])C(=O)[*:2])cc1)[C@]1(/C=C\C(=O)[*:3])CO1; d(aIle) = CC[C@H](C)[C@@H](N)C(=O)O; X2 = CC(C)[C@@H](O)C(C)C(=O)*; ξNMeF = CNC(Cc1ccccc1)C(=O)O; ξT = CC(O)C(N)C(=O)O; ξS = NC(CO)C(=O)O

This assay is described as follows: 10-beta competent E. coli microbial cell viability qHTS against the NCATS CANVASS Library (AID 1347376). Conditions: E. coli 10-beta viability, BacTiter-Glo ATP luminescence, overnight; series mostly up to 46.1 µM. From the text: Natural products and their derivatives continue to be wellsprings of nascent therapeutic potential. However, many laboratories have limited resources for biological evaluation, leaving their previously isolated or synthesized compounds largely or completely untested. To address this issue, the Canvass library of natural products was assembled (https://tripod.nih.gov/canvass), in collaboration with academic and industry researchers, for quantitative high-throughput screening (qHTS) across a diverse set of cell-based and biochemical assays. The pure (>85% purity by liquid chromatography/mass spectrometry [LC/MS]) Canvass library of 346 natural products were submitted by 45 academic laboratories and companies around the world. We collected pure natural products to circumvent deconvolution and structure elucidation due to time and resource limitations. The library was formatted into 1536-well plates and evaluated in 50 qHTS (in an 11-pnt concentration series) bioassays with broad scope of disease-relevant mechanisms. The resulting data set from 50 different assays was then systematically analyzed to identify overall trends and specific natural products with interesting biological activities. Reported herein are the results of each individual qHTS and their corresponding assay protocol. The BacTiter-Glo microbial cell viability assay is a homogeneous method for determining the number of viable bacterial cells in culture based on quantitation of the ATP present. ATP is an indicator of metabolically active cells. The homogeneous assay procedure involves adding a single reagent (BacTiter-GloTM Reagent) directly to bacterial cells in medium and measuring luminescence. National Center for Advancing Translational Sciences (NCATS), Rockville, MD National Institute of Health (NIH), Bethesda, Maryland
10-beta competent E.coli cytotoxicity protocol: 1. In a 1536 well, tissue culture treated white solid bottom plates (Greiner Bio-One North America), 5 uL of 10-beta competent E. coli suspension (0.9 OD culture diluted 0.2 OD) was dispensed into columns 1, 2, and 5-48 using the Multidrop Combi dispenser (Thermo Fisher Scientific). 2. Controls and compounds were pin transferred (~23 nL volume) to the assay plates via Wako Pin-tool (Wako Automation, Richmond VA) equipped with a 1536 pin head. The compounds were transferred to columns 5-48 resulting in a final concentration ranging from 0.17nM to 92uM. Daunomycin was used as a control in various concentrations (1mM working concentration; 1:2 dilution; 16 points; n=2; column 2, rows) for a final concentration range of 0.2 nM to 9.2 uM. 3. The assay plates were incubated overnight at 37C, 5% CO2, 95% humidity. 4. 2.5 uL of BacTiterGlo solution (Promega) was then added to the assay plates (column 1-48, rows 1-32). The assay plates were incubated at room temperature for 20 min. 5. Luminescence signal was acquired via the ViewLux plate reader using a clear emission filter, 2 second exposure and 2x binning settings.
Background: qHTS replaces the single test concentration by a dilution series.
As for `C[C@]12CC(O)C3[C@@H](CC[C@@H]4C[C@@H](O)CC[C@]34CO)[C@@]1(O)CC[C@@H]2C1=CC(=O)OC1` (stereo not given in full), the outcome was inactive.

Take `C/C=C1/CN2CC[C@]34C(=C(C(=O)OC)[C@H]1C[C@H]23)Nc1ccccc14`: the compound was classed as inactive.

Take `C[C@]12CCC3[C@@H](CC[C@@H]4C[C@@H](O)CC[C@]34CO)[C@@]1(O)CC[C@@H]2C1=CC(=O)OC1` (stereo not given in full): the outcome was inactive.

With `CCC(=O)N[C@@H](C[C@H](C)C(Cl)(Cl)Cl)C(=O)N1C(=O)C=C(OC)[C@@H]1C[C@H](C)C(Cl)Cl`, the compound was classed as inactive.

For the compound `CO[C@H]1[C@H](O[C@H]2CC[C@]3(C=O)[C@H]4CC[C@]5(C)[C@@H](C6=CC(=O)OC6)CC[C@]5(O)[C@@H]4CC[C@]3(O)C2)O[C@H](C)[C@H](O)[C@@H]1OC`, the outcome was inactive.

On to `C/C(=C\[C@H](C)C(=O)C[C@H](O)CC1CC(=O)NC(=O)C1)[C@@H]1OC(=O)/C=C/CC/C=C/C=C/[C@@H]1C`, for which the call was inactive.

For the compound `CO[C@H]([C@@H](C)[C@H]1O[C@]1(C)C[C@H](C)/C=C/C=C(\C)[C@H]1O[C@@H](CC(=O)O)CC[C@@H]1C)[C@@H](C)O`, the outcome was inactive.

On to `C=CC(C)(C)[C@@]12C[C@H]3C(=O)N/C(=C\c4cnc[nH]4)C(=O)N3[C@@H]1Nc1ccccc12`, for which the compound was called inactive.

As for `C/C=C(\C)C(=O)O[C@@H]1[C@@H](O)[C@@H]2O[C@H]3[C@H](O[C@@H](CCCCC)CCCCCCC(=O)CCC(=O)OC[C@@H](O2)[C@H]1OC(=O)/C=C/c1ccccc1)O[C@H](C)[C@H](OC(C)=O)[C@@H]3O`, the compound was classed as inactive.

In the case of `CO[C@@H](/C=C/CC/C=C/C(=O)O)[C@@H](O)[C@H](C)/C=C(\C)[C@H](O)[C@H](C)C(=O)CCCC1CC(=O)NC(=O)C1`, the outcome was inactive.

Take `CC[C@@H]1CN2CCC3(Nc4cccc(OC)c4C3=O)[C@@H]2C[C@@H]1/C(=C\OC)C(=O)OC` (stereo not given in full): the outcome was inactive.

With `COC1=C(C2=C(OC)C(=O)c3cc4c(c(O)c3C2=O)C(=O)O[C@H](C)C4)C(=O)c2c(cc3c(c2O)C(=O)O[C@H](C)C3)C1=O`, the result was inactive.

Regarding `C1=C2CCCN[C@H]2C2CC1[C@H]1CCCCN1C2` (stereo not given in full), the result was inactive.

Take `C=C(C)[C@H]1C(=O)c2c3c(cc4c5c(n1c24)[C@@]1(C)[C@@H](CC[C@H]2[C@](C)(/C=C/C=C(\C)C(=O)O)[C@@H](O)CC[C@@]21C)C5)C1=CC(C)(C)OC(C)(C)[C@H]1[C@@H]3O`: the outcome was inactive.

In the case of `CC(C)CC1C(=O)O[C@H](C(C)C)C(=O)N(C)C(CC(C)C)C(=O)O[C@@H](C(C)C)C(=O)N(C)C(CC(C)C)C(=O)O[C@H](C(C)C)C(=O)N(C)C(CC(C)C)C(=O)O[C@@H](C(C)C)C(=O)N1C` (stereo not given in full), the call was inactive.

In the case of `C=C[C@]12C=CCN3CC[C@@]4(c5ccccc5NC(=O)[C@@H]4C1)[C@@H]32`, the call was inactive.

On to `CO[C@H]1C[C@H](O[C@H]2[C@@H](O)C[C@H](O[C@H]3CC[C@]4(C=O)[C@H]5CC[C@]6(C)C(C7=CC(=O)OC7)CC[C@]6(O)[C@@H]5CC[C@]4(O)C3)O[C@@H]2C)O[C@H](C)[C@H]1O[C@H]1C[C@@H](OC)[C@@H](O[C@@H]2O[C@H](CO)[C@@H](O)[C@H](O)[C@H]2O)[C@@H](C)O1` (stereo not given in full), for which the outcome was inactive.

In the case of `C[N+](C)(C)CCc1c[nH]c2ccccc12`, the result was inactive.

For the compound `CC[C@@H]1CN2CCc3c([nH]c4cccc(OC)c34)[C@@H]2C[C@@H]1/C(=C\OC)C(=O)OC`, the outcome was inactive.

As to `CC[C@H](C)[C@H]1NC(=O)[C@@H](NC(=O)C(C)[C@H](O)C(C)C)[C@@H](C)OC(=O)C2COC(=O)CNC(=O)/C=C\[C@]3(CO3)[C@@H](C)Oc3ccc(cc3)[C@H](NC1=O)C(=O)N(C)C(Cc1ccccc1)C(=O)NC(C(C)O)C(=O)N2` (stereo not given in full) (X2-T[d(aIle)][X3][ξNMeF][ξT][ξS]; ester 1-C; linker 3-6 via G), the call was inactive.

On to `CO[C@@]12c3c(C)cc(O)c4c(=O)occ(c34)C(=O)[C@@H]1[C@]13COC(=O)c4c(O)cc(C)c(c41)C(=O)[C@H]2[C@@H]3OC(C)=O`, for which the compound was classed as inactive.

For `CC[C@H]1CN2CCc3c([nH]c4cccc(OC)c34)[C@@H]2C[C@@H]1/C(=C\OC)C(=O)OC`, the compound was classed as inactive.

Take `C[C@]12CC(O)C3[C@@H](CCC4C[C@@H](O)CC[C@@]43CO)[C@@]1(O)CC[C@@H]2C1=CC(=O)OC1` (stereo not given in full): the compound was classed as inactive.

As for `C=C[C@H]1CN2CCc3c([nH]c4cccc(OC)c34)[C@@H]2C[C@@H]1/C(=C\OC)C(=O)OC`, the compound was classed as inactive.

Turning to `CC[C@]12C=CCN3CC[C@]4(C(=C(C(=O)OC)C1)Nc1ccccc14)[C@@H]32`, the compound was classed as inactive.

As to `COC1C(O)C(C)OC(OC2C(Oc3cccc4c(O)c5c(=O)oc6ccc(C)c7c(=O)oc(c34)c5c67)OC(C)C(O)C2O)C1O` (stereo not given), the compound was classed as inactive.

`C=CC(C)(C)[C@@]12C[C@H]3C(=O)N/C(=C/c4cnc[nH]4)C(=O)N3[C@@H]1Nc1ccccc12`: the result was inactive.

Turning to `C/C=C/[C@@H]1[C@H]2C[C@@H](C)CC[C@@H]2C(C)=C[C@H]1C(=O)c1c(O)c(-c2ccc(O)cc2)c[nH]c1=O`, the call was inactive.

`CCCC[C@@H]1CC[C@H]2CCCC(CCCO)N12` (stereo not given in full): the result was inactive.

As for `c1ccc2nc3c(cc2c1)[nH]c1ccccc13`, the compound was called inactive.

For `CCCCC1CC[C@H]2CCCC(CCC)N12` (stereo not given in full), the compound was classed as inactive.

`CCCC[C@@H](C)/C=C1/CN2CCC[C@H]2[C@@](C)(O)[C@@H]1O`: the compound was called inactive.

Take `O[C@H]1C=C[C@@]23CCN(Cc4cc5c(cc42)OCO5)[C@@H]3C1`: the result was inactive.

Consider `C/C=C1/CN2CC[C@@]34c5ccccc5N(C)[C@@H]3[C@@H]2C[C@@H]1[C@H]4C(=O)OC`, for which the outcome was inactive.

Consider `C/C=C1/CN2C3CC1C1=CCC(=O)N4c5ccccc5[C@@]3(C[C@@H]2C2=C[C@H]3C5CC6N(CC[C@@]67c6ccccc6N(C2=O)[C@@H]37)C/C5=C/C)[C@H]14` (stereo not given in full), for which the call was inactive.
